Screening results as filed in PubChem BioAssay.
In the library only some 2.7% were active in any assay of this set; here they are far more common.
SENP8 block-1: blocks human SENP8 cleavage of Nedd8 substrate; Q96LD8; recombinant SENP8, Nedd8 substrate fluorescence; inhibition, % at 20 µM; 360,000 compounds, 0.64% hits; in the data active = inhibition mostly above about 40%, no sharp cut-off; inactive = mostly below about 27%
Target sequence (Q96LD8 whole entry, looked up): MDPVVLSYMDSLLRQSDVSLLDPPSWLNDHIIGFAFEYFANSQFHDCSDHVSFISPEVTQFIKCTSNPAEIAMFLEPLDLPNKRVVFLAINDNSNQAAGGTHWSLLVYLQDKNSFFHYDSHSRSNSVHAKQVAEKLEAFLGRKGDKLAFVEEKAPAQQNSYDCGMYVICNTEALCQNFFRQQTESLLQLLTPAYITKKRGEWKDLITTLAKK
SENP8 block-2: blocks the human protease SENP8 | inhibition, % at 10 µM | purified SENP8, Z-RLRGG-aminoluciferin cleavage, luminescence | Q96LD8 | 330,000 compounds, 1.2% hits | AID 2540; in the data active = inhibition above about 50%
SENP6 block: inhibitors of human SENP6 protease; Q9GZR1; Recombinant SENP6 catalytic domain, aminoluciferin luminescence; inhibition, % at 10 µM; 330,000 compounds, 1.8% hits;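 active = inhibition above about 50% at the single tested dose, limit read from the data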;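 also: plate controls were DMSO wells with enzyme for no effect and DMSO wells lacking enzyme for full effect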
SENP7 block: inhibitors of human SENP7 protease; Q9BQF6; recombinant SENP7, Z-RLRGG-aminoluciferin luminescence, 40 min; inhibition, % at 5 µM; 330,000 compounds, 1.5% hits; AID 434973;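 active = inhibition above about 50% at the single test dose, limit read from the data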;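 also: plate controls were DMSO with enzyme for no effect and no enzyme buffer wells for full effect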
Target sequence (Q9BQF6 706-1050 limits assumed): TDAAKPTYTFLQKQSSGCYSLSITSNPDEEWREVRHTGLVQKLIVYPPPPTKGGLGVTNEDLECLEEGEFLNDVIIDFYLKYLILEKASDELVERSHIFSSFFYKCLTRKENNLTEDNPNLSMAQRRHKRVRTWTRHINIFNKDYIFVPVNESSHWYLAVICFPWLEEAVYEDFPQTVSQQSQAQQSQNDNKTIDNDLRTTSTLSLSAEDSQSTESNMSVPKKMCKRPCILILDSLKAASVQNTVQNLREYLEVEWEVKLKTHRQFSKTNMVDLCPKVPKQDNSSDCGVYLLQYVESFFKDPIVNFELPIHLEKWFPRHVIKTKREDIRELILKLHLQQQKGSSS
HSP90 refold inh: blocks HSP90-mediated luciferase refolding in reticulocyte lysate; Rabbit reticulocyte lysate, luciferase refolding luminescence, 3 h; inhibition, % at 5.6 µM; 290,000 compounds, 0.91% hits; AID 1789;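 active = inhibition above the screen-wide mean plus 3 SD, computed separately per campaign, cut at about 16% in these data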;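 also: 0% = DMSO wells and 100% = 60 µM geldanamycin wells; inhibitors lower the luminescence because luciferase stays unfolded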
SENP8 conf: human SENP8 inhibition, confirmed; inhibition, % at 12.5 µM; shares compounds with SENP7 block; Recombinant SENP8, Z-RLRGG-aminoluciferin luminescence, 60 min; 6,200 compounds, 40% hits; AID 488912;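 active = mean inhibition across replicates above about 50%, limit read from the data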
SENP6 confirm: confirmation of human SENP6 protease inhibitors | recombinant SENP6, Z-RLRGG-aminoluciferin luminescence | shares compounds with SENP7 block | inhibition, % at 12.5 µM | 6,200 compounds, 58% hits | AID 488915
SENP7 confirm: confirmation of human SENP7 protease inhibitors; shares compounds with SENP7 block; recombinant SENP7, Z-RLRGG-aminoluciferin luminescence, 40 min; inhibition, % at 12.5 µM; 6,200 compounds, 69% hits
Casp3 select: caspase-3 inhibition (SENP selectivity assay) | AID 488918 | purified caspase-3, Z-DEVD-aminoluciferin luminescence, 60 min | 6,200 compounds, 60% hits | inhibition, % at 12.5 µM | shares compounds with SENP7 block;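 active = mean inhibition above about 50%, limit read from the data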;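 also: plate controls were enzyme with DMSO for no effect and wells without caspase-3 for full effect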
SENP luc ctr: counter-screen for SENP inhibitors: luminescence interference; AID 488919; Pre-incubated SENP8/Z-RLRGG-aminoluciferin, luciferase luminescence interference; inhibition, % at 12.5 µM; 6,200 compounds, 39% hits; shares compounds with SENP7 block;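 active = mean inhibition above about 50% when retested at one dose, limit read from the data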;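 also: plate controls were DMSO wells with completed reaction for no effect and substrate without enzyme for full effect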
Starred values were filed as active, the others as inactive; . = no result given.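 The calls were made as follows, unless noted: active = mean inhibition above about 50% in the one-dose retest (limit read from the data); inactive = the rest.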

SMILES | SENP8 block-1 | SENP8 block-2 | SENP6 block | SENP7 block | HSP90 refold inh | SENP8 conf | SENP6 confirm | SENP7 confirm | Casp3 select | SENP luc ctr
COc1ccc(C2=NN(C(C#N)c3ccc(OC)c(OC)c3)C(c3ccccc3)C2)cc1 (configuration not stated) | -2 | 29 | 75* | 65* | -3 | 6 | 3 | 23 | 24 | 21
COc1cc(/C=N/NC(=O)c2nonc2C)ccc1O | 15 | 82* | 67* | 77* | -2 | 89* | 89* | 98* | 97* | 89*
Cc1cc(C(F)(F)F)c(C#N)c(SCC(=O)Nc2nc3ccccc3s2)n1 | 19 | 89* | 80* | 91* | 30* | 20 | 16 | 12 | 20 | 2
CN=c1scc(C)n1/N=C/c1ccc(O)cc1 | -30 | 0 | 26 | 11 | 5 | . | . | . | . | .
Fc1ccc(NC(=S)N2CCc3ccccc32)cc1 | 2 | -2 | -3 | -9 | 4 | . | . | . | . | .
CCOCCCn1c(=S)[nH]c2cc(C(=O)N3CCC(C(N)=O)CC3)ccc2c1=O | 14 | -2 | -3 | -5 | 2 | . | . | . | . | .
COc1ccc(OC)c(NC(=O)C(=O)N/N=C/c2ccccc2[N+](=O)[O-])c1 | 16 | -4 | -7 | 92* | 1 | 7 | 8 | 7 | 4 | 3
Cc1cccc(N=Nc2cnc(N)s2)c1 | 12 | 18 | 55* | 47 | -3 | 52* | 44 | 70* | 24 | 22
CC(C)(C)C(=O)N1CCN(c2ccc(NC(=O)c3ccco3)cc2)CC1 | 2 | -2 | -22 | 0 | -5 | . | . | . | . | .
COc1ccccc1/C=N/Nc1nncc2ccccc12 | 1 | 20 | 43 | 37 | 1 | . | . | . | . | .
Cc1ccsc1C(=O)NNC(=O)c1ccccc1F | 1 | 29 | 42 | 58* | . | 26 | 27 | 76* | 83* | 56*
COc1cccc(CN2CCN(C(=O)c3oc4c(F)cccc4c3C)CC2=O)c1 | 1 | 7 | 87* | 10 | 1 | -20 | -17 | -5 | -9 | -6
Cn1c(=O)oc2cc(S(=O)(=O)NCC3CCCO3)ccc21 (configuration not stated) | 9 | 12 | 8 | 13 | -2 | . | . | . | . | .
CC1=NN(C(N)=S)C(=O)C1N=Nc1cccc(C)c1 (configuration not stated) | 30 | 60* | 1 | 54* | 1 | 13 | 10 | 12 | 8 | 4
CC(C)C[C@@H](CNCC(=O)[C@H](C)NC(=O)c1[nH]cnc1C(=O)N[C@@H](C)CN)NC(=O)c1nc[nH]c1C(=O)N[C@@H](CO)C(=O)O | 1 | . | . | . | . | . | . | . | . | .
Cc1nn(C(=O)c2ccc3c(c2)OCO3)c(N)c1-c1ccccc1 | 8 | 59* | 83* | 65* | 11 | 5 | 78* | 96* | 68* | 37
Cn1c(=O)c2c(nc(SCC(=O)NCC3CCCO3)n2C)n(C)c1=O (configuration not stated) | 14 | -4 | -5 | -12 | 1 | . | . | . | . | .
Cc1ccc(NC(=O)COc2cccc(/C=C3\SC(=S)N(CCC(=O)O)C3=O)c2)cc1Cl | 33 | 47 | 66* | -1 | 0 | 13 | 42 | 61* | 21 | 2
CCOC(=O)C1CCN(C(=O)CN(c2ccc(Cl)c(C(F)(F)F)c2)S(C)(=O)=O)CC1 | 32 | -4 | -19 | -2 | 1 | . | . | . | . | .
C[C@@]12C(=O)Nc3cc(F)c(F)cc3C(=O)N1[C@H]1c3cc(Cl)ccc3OC[C@@H]1[C@@H]2c1ccccc1 | 1 | 1 | 13 | 3 | . | . | . | . | . | .
CC(=O)N1CCN(C(=O)c2cc(S(=O)(=O)Nc3ccc(S(C)(=O)=O)cc3)ccc2Cl)CC1 | -1 | 2 | -3 | 4 | -1 | . | . | . | . | .
Cc1ccc(NC2=C(NCCO)C(=O)c3ccccc3C2=O)cc1 | -44 | 47 | 70* | 36 | -2 | 34 | 56* | 22 | 16 | 2
C(=N\Nc1nc2ccccc2[nH]1)/c1cccs1 | -24 | 59* | 86* | 62* | -4 | 57* | 54* | 67* | 52* | 65*
CSc1cccc(NC(=O)Nc2ccccc2)c1 | 25 | 24 | 47 | 30 | -2 | . | . | . | . | .
CC(=O)Nc1ccc(-c2nnn(CC(=O)c3ccccc3)n2)cc1Cl | 18 | 1 | -12 | -1 | 2 | . | . | . | . | .
SMILES | SENP8 block-1 | SENP8 block-2 | SENP6 block | SENP7 block | HSP90 refold inh | SENP8 conf | SENP6 confirm | SENP7 confirm | Casp3 select | SENP luc ctr
Oc1cccc2ccc(/C=C/c3ccccc3Cl)nc12 | -36 | 88* | 99* | 84* | -2 | 83* | 90* | 67* | 86* | 33
O=c1c2cc(C(F)(F)F)ccc2sn1-c1ccccc1 | 12 | . | . | . | . | . | . | . | . | .
CC1(C)Cc2c(ccc3ccccc23)C(c2cc3ccccc3oc2=O)=N1 | 7 | 0 | -8 | 3 | 5 | . | . | . | . | .
CN(C(=O)C(C)(C)C)[C@H]1C[C@H]2c3[nH]c4ccccc4c3CCN2C(=O)[C@H]1CO | -446 | . | . | . | . | . | . | . | . | .
Cc1ccc(C(=O)Nc2sc3c(c2C(=O)O)CCCC3)o1 | -466 | 91* | 89* | 75* | 6 | 95* | 94* | 101* | 96* | 92*
O=C(Nc1nc2ccccc2s1)c1ccc(N2CCCCC2)c([N+](=O)[O-])c1 | 39 | 35 | 52* | 54* | 13 | -5 | 4 | 27 | 25 | 2
COc1ccc(OC)c(NC(=O)c2ccc3c(c2)OCO3)c1 | -4 | -7 | -12 | -14 | -3 | . | . | . | . | .
CCOC(=O)c1sc(=NC(=O)c2cccs2)n(C)c1C | -427 | 4 | -21 | 55* | -10 | 17 | 10 | 17 | 45 | 1
OC(c1cc(-c2ccc(Cl)cc2)nc2ccccc12)C1CCCCN1 (configuration not stated) | 14 | . | . | . | 4 | . | . | . | . | .
C/C(=N\OC(=O)c1ccc(C)cc1)c1sc(C)nc1C | 16 | 62* | 79* | 77* | -5 | 12 | 73* | 92* | 79* | 57*
O=C(Nc1ccc2c(c1)CCC2)c1cnccn1 | 6 | 35 | 52* | 47 | -6 | 55* | 52* | 83* | 77* | 29
CC(=O)NN1C(=O)/C(=C\c2ccc(O)cc2)SC1=S | 16 | 60* | 69* | 54* | 0 | 63* | 61* | 85* | 82* | 74*
Cc1ccc(O)c(NC(=O)/C=C/C(=O)O)c1 | 7 | -4 | -13 | 3 | 0 | . | . | . | . | .
CCOC(=O)c1csc(NC(=O)c2ccccc2)n1 | 7 | -5 | -5 | 2 | -1 | . | . | . | . | .
O=C(/C=C/Nc1ccccc1)c1ccc(Oc2ncccn2)cc1 | -294 | 65* | 76* | 82* | 1 | 29 | 58* | 59* | 82* | 14
O=C(C[C@H]1C/C=C\C[C@H](Cc2ccc(F)cc2)C(=O)OC[C@@H]2CCCN2C1=O)N[C@H](CO)Cc1ccccc1 | 24 | -8 | -11 | -7 | . | . | . | . | . | .
